Experimental data as given in PubChem BioAssay (NCI).
About 83,000 compounds went through this panel and 20% of them were active in at least one assay; those are over-represented in the sample as a whole.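 Treatment: one concentration, 48 hours, 96-well format. Scoring: percent growth, with anything below 10 considered active.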 A number with no mark means an inactive call. Activity calls are given as the source filed them.

Tests used:
Experiment in all cases: NCI-60 one-dose screen, 48 h (100 = growth as untreated, 0 = no growth, -100 = all killed)
Settings in all cases: 10 µM unless noted
[1] = test system: SR leukemia
[2] = test system: RPMI-8226 leukemia
[3] = test system: OVCAR-8 ovarian
[4] = test system: OVCAR-5 ovarian
[5] = test system: OVCAR-4 ovarian
[6] = test system: SK-OV-3 ovarian
[7] = test system: IGROV1 ovarian
[8] = test system: OVCAR-3 ovarian
[9] = test system: HS 578T breast
[10] = test system: NCI/ADR-RES ovarian

Structure (SMILES)	growth [1]	growth [2]	growth [3]	growth [4]	growth [5]	growth [6]	growth [7]	growth [8]	growth [9]	growth [10]
O=C1COc2ccccc2C(=O)N1CCCCN1CCCCC1	90.1%	70.9%	94.2%	95.9%	95%	80.4%	92%	110%	102%	98.8%
COc1cc(NC(=O)c2cc(OC)c3ccn(C)c3c2)cc2c1C[C@]1(C)CC[C@@H](O)C(C)(C)[C@H]1O2	19.2%	-16.6% (active)	75.8%	81.4%	84.6%	53%	68%	80.7%	10.2%	82.6%
C[C@]12O[C@H]1[C@H](O)c1c(cc(O)c3c1C(=O)c1cccc(O)c1-3)C2=O	93.6%	93.6%	98.1%	106%	92.4%	97.9%	102%	106%	93.9%	107%
COc1ccccc1S(=O)(=O)Nc1ccc2c3c(cc(-c4ccoc4)nc13)C(=O)N2C	59.2%	15.5%	70.5%	76.3%	55.1%	59.3%	62%	74%	56.2%	55.1%
Cc1ccc(-c2cn3cc([N+](=O)[O-])ccc3n2)cc1	75.5%	72.6%	76.7%	109%	78.1%	102%	71%	101%	97.1%	83.4%
CNCCCOc1c(Br)cc(CCNC(=O)/C(Cc2cc(Br)c(OC)c(Br)c2)=N/O)cc1Br	-57% (active)	-30.7% (active)	2.04% (active)	36.2%	14.3%	37.2%	6.03% (active)	-25.4% (active)	-17.9% (active)	9.44% (active)
COC(=O)c1ccc(NC(N)=NCC(C)(C)COc2ccc(C(F)(F)F)cc2)nc1	-32.3% (active)	10.9%	52.2%	72%	40.6%	106%	21.3%	50%	86.3%	44.6%
OCc1cnccc1NC12CC3CC(CC(C3)C1)C2	98.9%	96.8%	93.8%	107%	101%	100%	102%	103%	103%	98.8%
COc1ccc(Cn2cc(COc3ccc4c5ccnc(C)c5n(CCCc5ccccc5)c4c3)nn2)cc1	-29% (active)	-3.72% (active)	61.9%	111%	70.2%	95.3%	75.3%	76%	77.8%	67%
COc1ccc(C(=O)NC(=O)Nc2ccc3c(c2)NC(=O)/C3=C\c2[nH]c(C)c(CCC(=O)O)c2C)c(F)c1	18.8%	13%	8.62% (active)	64.4%	77%	56.6%	43%	23.4%	-5.02% (active)	88.7%
